Cy5 interf NS3h – Cy5 fluorescence interference, HCV helicase counter-screen; hit rate 6% among 16,000; fluorescence interference ratio at 100 µM; Cy5-dT15 DNA with NS3h; actives lie on both sides; signal over control mean, under 1 quenches;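 active = compound fluorescence over control fluorescence at most 0.8, a quencher, or at least a set upper limit, an enhancer; inactive = ratio between 0.8 and the set upper limit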
NS3h inh CB – hepatitis C NS3 helicase inhibition, primary screen. NS3h Cy5-dT15 DNA binding, fluorescence polarization. inhibition, % at 100 µM. hit rate 1.6% among 16,000. AID 687043;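 active = inhibition above the average over every tested compound plus 3 SD, cut at about 40% in these data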
Large screens that a line does not name were inactive. Shown are actives, neighbours in structure and some others; about 6.8% of the full set was active somewhere.

CCCN(CCC)c1ccc(/C=C2\SC(=S)NC2=O)cc1	none
CCCc1noc(-c2ccc(C(C)(C)C)cc2)n1	Cy5 interf NS3h 0.71
COc1ccc(/C=C2/N=C(c3ccc(Br)cc3)OC2=O)cc1	Cy5 interf NS3h 1.21
O=C(Nc1cccc(C(F)(F)F)c1)c1ccc(CN2CCc3ccccc3C2)cc1	none
O=C(COc1cccc2ccccc12)Nc1ccc2c(c1)OCCO2	Cy5 interf NS3h 0.68
COc1cc(/C=C2/SC(=S)NC2=O)ccc1OS(=O)(=O)c1ccccc1[N+](=O)[O-]	Cy5 interf NS3h 1.3
O=C(NC(c1ccccc1)c1ccccc1)C(=O)c1c[nH]c2ccccc12	Cy5 interf NS3h 0.66
O=C(c1ccccc1)c1ccc2nc(-c3cccnc3)[nH]c2c1	none
O=S(=O)(NCCc1ccccc1)c1ccc2ccccc2c1	none
COC(=O)NC1(C(Cl)Cl)N=C(c2ccccc2)N=C1N (stereo unspecified)	none
Cc1ccc(NC(=O)c2cc3ccccc3cc2O)c(C)c1	Cy5 interf NS3h 0.77
Cc1cc(C(F)(F)F)nn1CC(=O)Nc1sc2c(c1C(N)=O)CCC(C)C2 (stereo unspecified)	Cy5 interf NS3h 0.75
CC1CCN(S(=O)(=O)c2ccc(NC(=O)c3ccc(-c4ccccc4)cc3)cc2)CC1	Cy5 interf NS3h 1.36
CN(C)Cc1c(O)c[n+]([O-])c2ccccc12	none
CCOC(=O)C1=C(C)N=c2s/c(=C\c3sccc3C)c(=O)n2C1c1cc(OC)ccc1OC (stereo unspecified)	none
CN(C)C(=S)S/C=C/C(=O)c1ccccc1	none
Cc1ccc(NC(=O)/C=C/c2ccccc2Cl)c(Br)c1	none
Nc1nonc1C(=O)NCCNC(=O)c1cccc(Br)c1	Cy5 interf NS3h 0.71
O=C(Oc1ccc2oc(=O)sc2c1)c1ccccc1Br	none
O=C(Nc1ccc(Cl)c(Cl)c1)Nc1nnc(-c2ccccc2)s1	none
COc1ccc(/C=C/C(=O)c2ccc(Br)cc2)cc1[N+](=O)[O-]	none
O=C1C=CC(=NS(=O)(=O)c2ccc(Cl)cc2)C=C1	none
CC(=O)c1ccc(NC(=O)c2ccc3c(c2)OCCO3)cc1	none
CCOc1ccc(N(CC(=O)N2CCOCC2)S(C)(=O)=O)cc1	Cy5 interf NS3h 0.753
CN1C(=O)C(=Cc2cccc(Cl)c2Cl)C(=O)N(C)C1=O	none
CCOc1ccc(NC(=S)NC(=O)/C=C/c2ccc(OC)c(OC)c2)c([N+](=O)[O-])c1	Cy5 interf NS3h 0.8
Cc1ccc(N2NC(=O)/C(=C/c3ccc(Cl)cc3)C2=O)cc1	Cy5 interf NS3h 0.675
O=C(O)CN1C(=O)/C(=C/c2ccccc2OCc2ccc([N+](=O)[O-])cc2)SC1=S	none
CC(C)n1c(=S)[nH]c2c1c(=O)n(C)c(=O)n2C	none
COc1cc(C=C2C(=O)N(C)C(=O)N(C)C2=O)ccc1Oc1ccc([N+](=O)[O-])cn1	Cy5 interf NS3h 0.79
O=C1NC(=O)N(c2ccccc2)C(=O)/C1=C\c1cccc(OCc2ccccc2F)c1	none
O=C(NC1C2CC3CC(C2)CC1C3)c1ccc(I)cc1 (stereo unspecified)	none
O=C(Nc1ccc(Br)cn1)c1cc2n(n1)C(C(F)(F)F)CC(c1ccccc1)N2 (stereo unspecified)	Cy5 interf NS3h 0.7
CCOc1ccc(NC(=O)C(=O)Nc2cccc(C(F)(F)F)c2)cc1	none
CCN(CC)CCCNC(=O)c1ccc(Cl)cc1	Cy5 interf NS3h 0.671
CCOc1cc(OCC)cc(C(=O)Nc2cccc(C(F)(F)F)c2)c1	Cy5 interf NS3h 0.501
O=C1NC(=Nc2cccnc2)S/C1=C\c1ccc(F)cc1	none
CS(=O)(=O)N1CCN(Cc2ccccc2Cl)CC1	Cy5 interf NS3h 0.606
COc1ccc(/C=C/C(=O)NCC2CCCO2)cc1Br (stereo unspecified)	none
O=C(CC1SC(=O)NC1=O)Nc1ccc(C(=O)O)cc1 (stereo unspecified)	none
COc1ccc(NC(=NCCc2ccccc2)SC2CC(=O)N(c3ccc(F)cc3)C2=O)cc1 (stereo unspecified)	none
CC(=O)ON=C1c2cc(S(=O)(=O)N(C)C)ccc2-c2ccc(S(=O)(=O)N(C)C)cc21	Cy5 interf NS3h 0.61
O=C(CSc1nc2ccccc2o1)c1ccc2c(c1)Cc1ccccc1-2	Cy5 interf NS3h 0.64
COc1ccc(NC(=O)c2cnn3c2NC(c2ccco2)CC3C(F)(F)F)c(OC)c1 (stereo unspecified)	none
Cc1ccc(OCc2nnc(NC(=O)Nc3cccc(Cl)c3)s2)c(C)c1	none
CC(O)c1cccc(NC(=O)c2cc3n(n2)C(C(F)(F)F)CC(c2ccc(Cl)cc2)N3)c1 (stereo unspecified)	none
O=C(COc1cccc2ccccc12)NCCO	Cy5 interf NS3h 0.74
COc1cccc(/C=C2\N=C(c3ccccc3Br)OC2=O)c1	none
CCc1ccccc1N(CC(=O)N1CCOCC1)S(C)(=O)=O	none
O=S(=O)(Nc1ccc(Br)cc1)c1ccc(Cl)cc1	Cy5 interf NS3h 0.786
CCOC(=O)C1=C(C)N=c2s/c(=C\c3ccc([N+](=O)[O-])o3)c(=O)n2C1c1ccccc1Cl (stereo unspecified)	Cy5 interf NS3h 0.712
O=C(CCCN1C(=O)c2ccccc2C1=O)N(Cc1ccccc1)Cc1ccccc1	none
C/C(=N/N=C\c1ccccc1)C1C(=O)c2ccccc2C1=O	Cy5 interf NS3h 0.684
CCOc1ccc(NC(=O)COc2ccccc2)cc1	none
CCOC(=O)c1c(NC(=O)Cn2nc(C(F)(F)F)cc2C)sc2c1CCC(C)C2 (stereo unspecified)	none
COc1cc(C=C2C(=O)N(C)C(=O)N(C)C2=O)cc(Br)c1OCc1ccccc1	none
Cc1ccc(SCC(=O)Nc2cccc(Br)c2)cc1	none
Cc1ccc(OCC(N)=O)c(Br)c1	none
N#C/C(=C\c1ccc(-c2ccc(Cl)cc2)o1)C(=O)Nc1cccc2ncccc12	Cy5 interf NS3h 0.547
Clc1ccccc1Cc1noc(-c2ccc(Br)cc2)n1	none
Cc1cccc(NC(=O)CSC(N)=O)c1	none
Cc1ccc(C(=O)/C=C(/N)C(F)(F)F)cc1	Cy5 interf NS3h 0.73
COC(=O)c1ccc(OCC(O)CN(C)C)cc1 (stereo unspecified)	Cy5 interf NS3h 0.76
Cc1nonc1NC(=O)CN1CCCC1	none
O=S(=O)(Nc1ccc(O)cc1)c1ccc(F)cc1	none
O=C(NCCOc1ccccc1Cl)C(c1ccccc1)c1ccccc1	none
CS(=O)(=O)N(CC(=O)NCCNC(=O)CN(c1ccc(Cl)cc1)S(C)(=O)=O)c1ccc(Cl)cc1	none
O=C(NC(Cc1ccccc1)C(=O)Nc1ccccc1)OCc1ccccc1 (stereo unspecified)	Cy5 interf NS3h 0.68
CCOc1cc(OCC)cc(C(=O)Nc2ccc(C(C)=O)cc2)c1	none
NC(=O)/C=C/c1cn(-c2ccccc2)nc1-c1ccccc1	none
CCCCCCCCNS(=O)(=O)c1ccc([N+](=O)[O-])cc1	none
COc1cc([N+](=O)[O-])ccc1-c1ccc(CO)o1	none
CC(C)(C)CC(C)(C)N=C1NS(=O)(=O)c2cc([N+](=O)[O-])ccc21	Cy5 interf NS3h 0.61
CCOc1ccc(C2=C/C(=C/c3ccc(OC)cc3)C(=O)O2)cc1	none
O=C(Nc1nc2ccc([N+](=O)[O-])cc2s1)c1cc(Cl)cc(Cl)c1	none
COc1ccc(NC(=O)CSc2ccccn2)cc1	none
COc1cc2c(cc1OC)C(c1cc([N+](=O)[O-])ccc1OC(C)=O)N(C(C)=O)CC2 (stereo unspecified)	none
Cc1cc(C)n(C(=O)CNC(=O)c2ccccc2Cl)n1	none
CC(=O)Nc1nc(C)c(-c2csc(Nc3ncccn3)n2)s1	Cy5 interf NS3h 0.514
